The other results are listed elsewhere or left out. Records with an inconclusive call do not appear. Values without a mark were called inactive. The source made the active and inactive calls. Calls follow the shape of the dose curve; as a rule, active = well fitted cell-killing curve with a large enough effect; inconclusive = small, poorly fitted or top-dose-only effect; inactive = flat fitted curve, though single readings scatter.
Test: qHTS screen for small molecules that inhibit ELG1-dependent DNA repair: Hit Confirmation with Unstimulated Viability Assay;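 also: compound exposure lasted 16 hours before reading; nearly all actives have a fitted effect of over 55% in size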
Conditions: cell viability counter-screen, luminescence; series mostly up to 45.9 µM; activity change, negative = loss of viability: at the top concentration
Text: Cancer cells divide rapidly compared to normal cells in the body. During cell division, cancer cells need to duplicate their genome by DNA replication. The failure of genome duplication leads to cancer cells' death. Therefore, inhibitors of DNA replication could specifically kill cancer cells. Based on this concept, many chemotherapeutic agents were developed and have been used to treat cancer patients. However, there are a limited number of agents available in the clinical setting, and some of those that do exist have low efficacy and severe side effects. Therefore, if we can find the compounds that effectively block DNA replication either by directly damaging DNA or by inhibiting other cellular mechanisms, the options for cancer treatment will be broadened. With this in mind, we developed a quantitative high-throughput ELG1-luciferase reporter gene assay. Small molecules that specifically block ELG1 function in response to DNA damage can be identified by monitoring the suppression of luciferase activity. Since ELG1 defines a pathway for repairing DNA damage, agents blocking ELG1 function can be used to sensitize cancer cells to chemotherapeutic agents whose mechanism of action involves the induction of DNA damage.
NIH Molecular Libraries Probe Production Network [MLPCN]
NIH Chemical Genomics Center [NCGC]
Assay Provider: Kyungjae Myung, NHGRI, NIH
For genotoxicity screening, 2,000 cells in 4 uL/well were dispensed into white, solid-bottom 1536-well plates using a solenoid-based dispenser. 23 nL compound or DMSO vehicle were added by a pin tool, the plates were incubated 16 hr at 37 °C and 5% CO2. 5 ul ONE-Glo (Promega) was then added to each plate and following a 30 min incubation at room temperature, luciferase activity was quantified on a ViewLux CCD-based plate reader.
For CS(=O)c1ccc(/C=C2\C=Cc3ccccc32)cc1 (stereo not given), the “activity change, negative = loss of viability” value was -2.21%.
With CCc1ccc(N(CC)c2ncnc3nc[nH]c23)cc1 the “activity change, negative = loss of viability” value was -6.97%.
In the case of COc1ccc(-c2nn(-c3ccccc3)cc2/C=C\C(=O)N2CCOCC2)cc1[N+](=O)[O-], the “activity change, negative = loss of viability” value is reported as 6.03%.
For CN(CC1CCCO1)S(=O)(=O)c1ccc(C(=O)Nc2ccc(F)cc2)cc1 (stereo not given), the “activity change, negative = loss of viability” value was -7.82%.
For CN(C)c1ccnc2sc3c(=O)n(Cc4ccccc4)cnc3c12, the “activity change, negative = loss of viability” value was -1.4%.
With Nc1nnc(SCC(=O)Nc2ccc3nc(SCC(=O)Nc4ccccc4)sc3c2)s1 the “activity change, negative = loss of viability” value was -15%.
With COc1ccc(-c2cc(C(=O)N(C)CC(=O)Nc3ccccc3Cl)c3ccccc3n2)cc1OC the “activity change, negative = loss of viability” value was -15.8%.
With Cc1ccccc1NC(=O)CSc1nc2ccc(Nc3nc(N4CCOCC4)nc(N4CCOCC4)n3)cc2s1 the “activity change, negative = loss of viability” value was -11.1%.
For CC(=O)N1CCc2cc(Br)cc(S(=O)(=O)CCC(=O)Nc3c(C)n(C)n(-c4ccccc4)c3=O)c21, the “activity change, negative = loss of viability” value was -1.72%.
For OCCCNc1nccc(-c2cc(Nc3cccc(Cl)c3)ncn2)n1, the Potency was 9.97 µM (active).
In the case of Cc1ccc(Nc2nc(N3CCOCC3)nc(N3CCOCC3)n2)cc1Cl, the “activity change, negative = loss of viability” value is reported as -6.73%.
For O=C(Nn1c(SCc2ccc([N+](=O)[O-])cc2)nc2ccccc2c1=O)c1ccc(F)cc1, the “activity change, negative = loss of viability” value was -4.1%.
In the case of Cc1nnc(N/N=C/c2ccccn2)[nH]c1=O, the “activity change, negative = loss of viability” value is reported as -9.82%.
With NC(=O)c1sc2nc3c(c(-c4ccccc4)c2c1N)CCC3 the “activity change, negative = loss of viability” value was -9.78%.
In the case of CS(=O)(=O)c1ccc2nc(NC(=O)C3CCCCC3)sc2c1, the “activity change, negative = loss of viability” value is reported as -2.4%.
For CC12CCC(C(=O)N3CCN(c4ncccn4)CC3)(c3nc4ccccc4nc31)C2(C)C (stereo not given), the “activity change, negative = loss of viability” value was -9.41%.
For COc1ccc(NC(=O)C2CCC(CNc3c(N4CCCCC4)c(=O)c3=O)CC2)c(OC)c1 (stereo not given), the Potency was 25 µM (active).
In the case of CC(=O)c1c(C)n(-c2ccc(C)cc2)c2ccc(O)cc12, the “activity change, negative = loss of viability” value is reported as -1.71%.
In the case of COc1ccc(NC(C)=O)cc1NC(=O)CN1CCN(C2c3ccccc3-c3ccccc32)CC1, the “activity change, negative = loss of viability” value is reported as -13.3%.
For Cc1ccc(C)c(S(=O)(=O)N2CCN(c3ncnc4sccc34)CC2)c1, the Potency was 6.28 µM (active).
% is scaled to controls: 0 for no effect and ±100 for the full control effect; potency is read from the fitted curve at half-maximal effect.
